# Source: PubChem BioAssay (National Center for Advancing Translational Sciences (NCATS))
# HPGD inh = qHTS Assay for Inhibitors of HPGD (15-Hydroxyprostaglandin Dehydrogenase). 15-hydroxyprostaglandin dehydrogenase [NAD(+)] (Homo sapiens), P15428. purified HPGD, NADH fluorescence kinetic, PGE2 substrate. Potency, µM, inactives show top-dose activity change, negative = inhibition, usual class: inhibitors. 4.3% of 150,000 active; active = well fitted inhibition curve with a large enough effect, not every such curve was filed as active; inconclusive = small, poorly fitted or top-dose-only effect, or another doubt; inactive = no such curve, though single readings can be large or run the other way
# Target sequence (P15428 whole entry, looked up): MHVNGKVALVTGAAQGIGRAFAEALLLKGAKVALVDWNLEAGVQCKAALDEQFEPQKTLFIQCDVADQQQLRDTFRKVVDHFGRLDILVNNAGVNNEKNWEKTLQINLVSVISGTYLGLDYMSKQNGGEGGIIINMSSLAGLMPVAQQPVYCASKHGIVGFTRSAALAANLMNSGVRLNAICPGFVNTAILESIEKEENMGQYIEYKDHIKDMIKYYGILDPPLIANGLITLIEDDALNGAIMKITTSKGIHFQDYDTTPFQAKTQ
#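 NADH formation kinetics: reaction with 30 uM PGE2 and 1 mM NAD+ (final), 20 nM enzyme, Tris-HCl pH 8 with Tween 20, after 15 min compound preincubation at room temperature. Fluorescence change, last versus first of five reads.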
# p53ts 32C kill = qHTS Screen for Compounds that Selectively Target Cancer Cells with p53 Mutations: Cytotoxicity of p53ts Cells at the Permissive Temperature; H1299-p53A138V at 32C, ATP luminescence viability, 24 h; Potency, µM (top dose mostly 46.1 µM), inactives show at the top dose activity change, negative = cytotoxicity, hits mostly cytotoxic; 0.93% of 130,000 active; AID 924, 2007;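 note: 0% = DMSO and -100% = full killing by reference compound; nearly all actives have a fitted effect of over 55% in size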
#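 H1299-p53 A138V cells (temperature-sensitive p53) exposed 24 h to up to 46 uM compound at 32C, where p53 is wild-type in conformation. Viability read as ATP luminescence and normalised to DMSO and 100 uM tamoxifen. AC50 fitted with the Hill equation.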
# 12-hLO inh = qHTS Assay for Inhibitors of 12-hLO (12-human lipoxygenase); Polyunsaturated fatty acid lipoxygenase ALOX12 (Homo sapiens), P18054; purified 12-hLO, xylenol orange hydroperoxide absorbance; Potency, µM (titrated, usually from 57.1 µM), without a hit: at the highest dose activity change, negative = inhibition, hits mostly inhibitors; 0.12% of 150,000 active; note: nearly all actives have a fitted effect of over 55% in size
#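 Lipoxygenase turnover measured by absorbance at 573 and 405 nm after Fe-XO development. Human 12hLO 150 nM, arachidonate 40 uM, pH 7.0 Hepes buffer with detergent; 15 min compound preincubation, 30 min reaction.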
# p53ts 39C tox = qHTS Screen for Compounds that Selectively Target Cancer Cells with p53 Mutations: Cytotoxicity of p53ts Cells at the Nonpermissive Temperature. AID 902, 2007. 1.5% of 130,000 active. Potency, µM (highest dose often 46.1 µM), for the others: at the top dose activity change, negative = cell killing, hits mostly cytotoxic. H1299-p53A138V viability at 39C, ATP luminescence, 24 h; note: nearly all actives have a fitted effect of over 55% in size
# Active calls of the source: *; ? = inconclusive; · = no result shown; [ ] = another dose, or the depositor's remark. Only some compounds are listed: those with a hit (about 4.4% of all), similar ones and a draw of the others. Unless noted, calls come from the whole dose curve; as a rule, active = well fitted curve in the direction sought with a large enough effect; inconclusive = small, poorly fitted or top-dose-only effect, or another doubt; inactive = no such curve, though single readings can be large; an effect the other way counts as inactive or inconclusive. Unless noted, % is set by controls: 0 for no effect and ±100 for the full control effect; potency is the fitted concentration of half-maximal effect.
SMILES,HPGD inh,p53ts 32C kill,12-hLO inh,p53ts 39C tox
COc1cc([C@@H]2Oc3cc([C@H]4Oc5cc(O)cc(O)c5C(=O)[C@H]4O)ccc3O[C@H]2CO)ccc1O,35.5µM*,29.8%,?,12.0%
O=C(CN1C=NS(=O)(=O)c2ccccc21)Nc1ccc(F)cc1,·,-11.7%,·,24.5%
Cc1cc(C(=O)NC(C)C2CCCO2)cs1 (stereo unspecified),-24.7%,-3.2%,2.3%,15.4%
Cc1ccc(C)c(C(=O)CSc2nc3cc(C(=O)NC4CCCC4)ccc3c(=O)n2CC2CCCO2)c1 (stereo unspecified),·,-1.9%,·,-22.4%
COc1cccc(-c2ccc3ncnc(NCc4cccnc4)c3c2)c1,·,8.8%,·,-2.2%
O=c1cnc2cnc(N3CCNCC3)nc2n1Cc1cccs1,?,-6.4%,3.8%,13.2%
COc1cc(OC)cc(-c2cc3nc(C)c(CCC(=O)NCc4ccc(Cl)cc4)c(C)n3n2)c1,·,-4.5%,·,?
Cc1cc(C)nc(N2CCN(c3nc(C)nc4c3oc3ccccc34)CC2)n1,·,3.0%,·,12.6%
N#CCCn1c(=O)c(-c2ccc(Cl)cc2)nc2cnc(N3CCNCC3)nc21,·,-2.8%,·,-18.4%
COC(=O)c1ccc(O)cc1,3.4%,·,0.6%[0.00818 µM],·
COc1ccc(N=c2ssnc2Cl)cc1,2.82µM*,-5.7%,?,-1.5%
O=C(/C=C/c1ccccc1Cl)NCc1ccco1,14.1µM*,·,-3.7%,·
CCn1c(=O)cc(OCC(=O)N(C)c2cc(Cl)ccc2C)c2ccccc21,·,4.5%,·,?
Cc1cccc(NC(=O)c2sc3nc(-c4cc5ccc(O)cc5oc4=O)[nH]c(=O)c3c2C)c1,·,-1.6%,·,-25.1%
O=c1oc(-c2cccs2)nc2sc3c(c12)CCCCC3,?,12.6µM*,0.7%,10µM*
COc1ccc(C(C)=O)cc1CSc1nnc(Nc2ccc(C)cc2)s1,?,·,-4.3%,·
Cc1nnc(NC(=O)c2nc(S(=O)(=O)Cc3ccccc3)ncc2Cl)s1,·,?,·,15.8µM*
O=C(Oc1ccnc2cc(Cl)ccc12)N1CCCCCC1,31.6µM*,-0.4%,-7.6%,-7.6%
Cc1ccc(N2C(=O)CC(Sc3nc4ccccc4o3)C2=O)cc1Cl (stereo unspecified),?,·,-8.8%,·
CCOc1cc(C2c3c(oc4ccccc4c3=O)C(=O)N2Cc2ccc3c(c2)OCO3)ccc1O (stereo unspecified),·,2.1%,·,17.8%
O=C(O)c1ccc(N2CCCC2=O)cc1,-7.6%,3.8%,6.5%,6.0%
CN1CCN(C(=O)c2ccc(-n3cccc3)cc2)CC1,14.1µM*,·,8.6%,·
N#Cc1c(NC(=O)CSc2nnc(-c3ccco3)n2-c2ccccc2)sc2c1CCC2,-13.3%,·,0.1%,·
CCOc1ccccc1NC(=O)c1c(NC(=O)c2cccc(C)c2)sc2c1CCC2,·,7.8%,·,7.9%
CCOC(=O)c1ccc(NC(=O)C(CC)Sc2nncn3c2cc2oc(C)cc23)cc1 (stereo unspecified),·,9.4%,·,-0.5%
SMILES,HPGD inh,p53ts 32C kill,12-hLO inh,p53ts 39C tox
Brc1ccccc1-c1nnc(CSc2nnnn2-c2ccccc2)o1,15.8µM*,-3.4%,-0.3%,-9.6%
O=C1c2cccc3c(Nc4ccccc4Cl)c([N+](=O)[O-])cc(c23)C(=O)N1CCO,1.41µM*,·,-17.1%,·
Cc1ccc(-n2nnc3c(sc4nc(C)c(C)cc43)c2=O)cc1Cl,·,2.0%,·,3.0%
CCOC(=O)C1=C(C)NC(=O)N[C@@H]1c1coc2cc(C)cc(C)c2c1=O,-1.4%,18.1%[9.22 µM],-1.7%[11.4 µM],4.4%[9.22 µM]
Clc1ccc(-c2nnc(SCc3ccon3)o2)c(Cl)c1,?,10µM*,-9.7%,10µM*
CC1CCCN(CCC(=O)c2ccc(Br)cc2)C1 (stereo unspecified),3.98µM*,-12.3%,-0.8%,-10.8%
CCOc1ccccc1NC(=O)Cn1c(=O)n(CCCC(=O)NCCOC)c(=O)c2cc(OC)c(OC)cc21,·,-4.9%,·,-8.0%
Cc1cc(C(=O)NCc2cccs2)c(C)o1,15.8µM*,-0.3%,-3.5%,115.2%
O=C(NC(=S)Nc1ccc(N2CCOCC2)cc1)c1cncc(Br)c1,17.8µM*,·,-2.2%,·
Cc1cc(C(F)F)n2ncc(C(=O)NC3CCCCCC3)c2n1,22.4µM*,5.0%,-0.8%,7.5%
COc1ccc(-c2ccc(Nc3ccc(C(=O)N4CCOCC4)cc3)nn2)cc1OC,17.8µM*,8.4%,0.7%,8.1%
